# Laboratory results taken from PubChem BioAssay (EPA / NIEHS).
# Inconclusive results are not listed. Activity calls are given as the source filed them. Rule for the calls, unless noted: active = hit-call score of the fitted dose curve at least 0.9, where 1 is the maximum; inactive = score below 0.9.
# Tests used:
# [1] = ACEA_ER_80hr: ACEA Biosciences xCELLigence Real-Time Cell Analysis on Estrogen Receptor Agonism for Proliferation (AID 2282667; active = hit-call score of the fitted dose curve at least 0.9, where 1 is the maximum); conditions: T47D proliferation, impedance (xCELLigence), 80 h
# How it was run: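 Cell-growth kinetics were measured by impedance in T47D cells treated continuously with compound (top 100 uM final, 1:4 steps, 8 points). Activity at 80 h was scored as signal gain over the DMSO baseline.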
# [2] = ATG_CRE_CIS: Attagene CIS-FACTORIAL HepG2 Assay for human cAMP Responsive Element (CRE) binding protein 3 (AID 2282926); conditions: HepG2 CRE cis-reporter, Attagene multiplexed mRNA; actives raise or lower the signal
# How it was run: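 Cells carrying cis-regulated reporter constructs respond through their own endogenous factors. After 24 h treatment, RNA is reverse-transcribed, amplified, labelled and sized by capillary electrophoresis; up- and down-regulation are both scored against vehicle.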
# [3] = target: CCAAT/enhancer-binding protein beta (Homo sapiens) (UniProt P17676); assay: ATG_C_EBP_CIS: Attagene CIS-FACTORIAL HepG2 Assay for human CCAAT/Enhancer Binding Protein (C/EBP) beta (AID 2282927); conditions: HepG2 Attagene cis-factorial transcription factor reporter; actives raise or lower the signal
# Chain of CCAAT/enhancer-binding protein beta (Homo sapiens) (P17676 whole entry, looked up): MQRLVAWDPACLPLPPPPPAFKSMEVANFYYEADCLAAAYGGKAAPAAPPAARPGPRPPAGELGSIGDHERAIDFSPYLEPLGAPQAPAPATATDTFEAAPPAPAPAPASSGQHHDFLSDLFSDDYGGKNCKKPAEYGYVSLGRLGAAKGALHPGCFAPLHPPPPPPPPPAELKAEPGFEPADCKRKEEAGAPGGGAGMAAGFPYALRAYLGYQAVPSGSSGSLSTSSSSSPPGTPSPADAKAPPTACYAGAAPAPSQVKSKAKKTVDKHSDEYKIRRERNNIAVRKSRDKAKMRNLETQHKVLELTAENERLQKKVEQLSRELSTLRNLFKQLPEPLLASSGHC
# How it was run: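 Following a 24 h incubation with test chemical, transfected HepG2 cells yielded RNA whose reporter transcripts were quantified by RT-PCR and fluorescent capillary electrophoresis, with DMSO serving as baseline for bidirectional fitting.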
# [4] = ATG_CMV_CIS: Attagene CIS-FACTORIAL HepG2 Assay for human CMV (Internal Marker) (AID 2282928); conditions: HepG2 CMV promoter reporter, transcription factor profiling; actives raise or lower the signal;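 note: endpoint acts as a background internal control marker rather than a target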
# How it was run: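 Bidirectional fits against DMSO are applied to reporter mRNA, read by RT-PCR with capillary electrophoresis, from HepG2 cells exposed 24 h. The endpoint serves as an internal CMV background marker within the cis-factorial reporter panel.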
# [5] = ATG_DR4_LXR_CIS: Attagene CIS-FACTORIAL HepG2 Assay for human Liver X Receptor (LXR), DR4 submotif (AID 2282929); conditions: HepG2 Attagene DR4 cis-reporter, mRNA transcription; actives raise or lower the signal
# How it was run: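 Total RNA from 24 h-treated, MRTU-transfected HepG2 cells underwent reverse transcription, PCR, fluorescent primer extension and restriction digestion before capillary electrophoresis. Both increases and decreases in reporter signal were fitted against DMSO.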
# [6] = target: Aryl hydrocarbon receptor (Homo sapiens) (UniProt P35869); assay: ATG_Ahr_CIS: Attagene CIS-FACTORIAL HepG2 Assay for human Aryl Hydrocarbon Receptor (Ahr) (AID 2282930); conditions: HepG2 AhR cis-factorial reporter transcription; actives raise or lower the signal
# Chain of Aryl hydrocarbon receptor (Homo sapiens) (P35869 whole entry, looked up): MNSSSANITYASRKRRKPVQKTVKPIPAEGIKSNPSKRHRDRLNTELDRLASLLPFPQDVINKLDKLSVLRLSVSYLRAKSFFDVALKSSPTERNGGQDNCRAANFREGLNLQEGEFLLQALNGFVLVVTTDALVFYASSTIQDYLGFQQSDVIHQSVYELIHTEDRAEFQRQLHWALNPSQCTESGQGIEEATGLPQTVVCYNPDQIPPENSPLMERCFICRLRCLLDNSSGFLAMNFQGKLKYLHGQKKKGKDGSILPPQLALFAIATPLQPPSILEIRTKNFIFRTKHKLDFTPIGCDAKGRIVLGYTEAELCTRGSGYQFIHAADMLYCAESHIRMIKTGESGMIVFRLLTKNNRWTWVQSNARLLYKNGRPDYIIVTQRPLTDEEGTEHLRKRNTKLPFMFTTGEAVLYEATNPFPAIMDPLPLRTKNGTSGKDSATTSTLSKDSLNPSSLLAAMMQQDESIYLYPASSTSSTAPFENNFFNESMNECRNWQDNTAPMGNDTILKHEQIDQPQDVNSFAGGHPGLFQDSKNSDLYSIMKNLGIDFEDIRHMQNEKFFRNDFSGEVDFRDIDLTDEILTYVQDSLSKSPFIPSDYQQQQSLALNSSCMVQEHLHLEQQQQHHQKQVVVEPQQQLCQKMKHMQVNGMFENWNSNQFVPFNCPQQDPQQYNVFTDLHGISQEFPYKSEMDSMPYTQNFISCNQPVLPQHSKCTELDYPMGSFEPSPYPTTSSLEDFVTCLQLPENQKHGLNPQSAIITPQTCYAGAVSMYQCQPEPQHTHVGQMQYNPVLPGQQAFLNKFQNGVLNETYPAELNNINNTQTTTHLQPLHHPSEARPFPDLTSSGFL
# How it was run: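 Values derive from bidirectional fitting against DMSO negative control. Underlying signal: cis-element reporter mRNA in transiently transfected HepG2, harvested 24 h post-dose and measured by RT-PCR plus capillary electrophoresis.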
# [7] = ATG_AP_1_CIS: Attagene CIS-FACTORIAL HepG2 Assay for human Activator Protein 1 (AP-1) (AID 2282931); conditions: HepG2 Attagene cis-factorial AP-1 reporter mRNA; actives raise or lower the signal
# How it was run: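 HepG2, transient cis-reporter transfection; 24 h; readout RT-PCR/CE fluorescence; DMSO baseline, gain and loss fitted.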
# [8] = ATG_AP_2_CIS: Attagene CIS-FACTORIAL HepG2 Assay for human Activator Protein 2 (AP-2) (AID 2282932); conditions: HepG2 AP-2 cis-reporter, Attagene transcription factor profiling; actives raise or lower the signal
# How it was run: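 Assay in transfected HepG2 with promoter-regulated reporters, 24 h incubation after dosing. Signal is reporter mRNA fluorescence (RT-PCR, capillary electrophoresis), analysed for both increases and decreases relative to DMSO controls.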
# [9] = ATG_BRE_CIS: Attagene CIS-FACTORIAL HepG2 Assay for human Bone Morphogenetic Protein (BMP) Response Element (BRE) (AID 2282933); conditions: HepG2 BMP response element reporter, Attagene transcription factor profiling; actives raise or lower the signal
# How it was run: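 HepG2 cells transiently transfected with multiplexed cis-element reporter units were dosed with chemical for 24 h. Reporter mRNA was measured by RT-PCR with fluorescent labelling, HpaI digestion and capillary electrophoresis; bidirectional fitting relative to DMSO.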
# [10] = target: Retinoic acid receptor alpha (Homo sapiens) (UniProt P10276); assay: ATG_DR5_RAR_CIS: Attagene CIS-FACTORIAL HepG2 Assay for human Retinoic Acid Receptor Alpha (RARE), DR5 submotif (AID 2282934); conditions: HepG2 Attagene cis-factorial RARE DR5 reporter, mRNA; actives raise or lower the signal;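 for AC50: reporter responds to endogenous RAR alpha beta and gamma in HepG2 not RARA alone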
# Chain of Retinoic acid receptor alpha (Homo sapiens) (P10276 whole entry, looked up): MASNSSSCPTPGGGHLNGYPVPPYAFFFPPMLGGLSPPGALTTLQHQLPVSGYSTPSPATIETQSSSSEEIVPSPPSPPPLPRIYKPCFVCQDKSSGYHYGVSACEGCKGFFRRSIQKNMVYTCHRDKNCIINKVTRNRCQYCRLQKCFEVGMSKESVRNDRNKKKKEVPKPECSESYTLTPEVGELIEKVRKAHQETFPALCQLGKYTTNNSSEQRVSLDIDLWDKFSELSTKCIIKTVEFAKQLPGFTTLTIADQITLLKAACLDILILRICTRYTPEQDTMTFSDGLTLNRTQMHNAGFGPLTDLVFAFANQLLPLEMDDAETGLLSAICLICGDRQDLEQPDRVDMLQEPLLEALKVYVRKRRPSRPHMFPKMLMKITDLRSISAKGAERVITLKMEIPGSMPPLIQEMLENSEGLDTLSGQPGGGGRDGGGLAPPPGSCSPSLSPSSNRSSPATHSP
# How it was run: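 Endpoint fitted in both directions relative to DMSO as negative control. It reflects DR5 cis-element reporter mRNA induction in transiently transfected HepG2 cells, measured 24 h after dosing through RT-PCR and fluorescent capillary electrophoresis.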
# [11] = target: Transcription factor E2F1 (Homo sapiens) (UniProt Q01094); assay: ATG_E2F_CIS: Attagene CIS-FACTORIAL HepG2 Assay for human E2F Transcription Factor 1 (AID 2282935); conditions: HepG2 Attagene cis-reporter, E2F reporter RNA transcripts; actives raise or lower the signal
# Chain of Transcription factor E2F1 (Homo sapiens) (Q01094 whole entry, looked up): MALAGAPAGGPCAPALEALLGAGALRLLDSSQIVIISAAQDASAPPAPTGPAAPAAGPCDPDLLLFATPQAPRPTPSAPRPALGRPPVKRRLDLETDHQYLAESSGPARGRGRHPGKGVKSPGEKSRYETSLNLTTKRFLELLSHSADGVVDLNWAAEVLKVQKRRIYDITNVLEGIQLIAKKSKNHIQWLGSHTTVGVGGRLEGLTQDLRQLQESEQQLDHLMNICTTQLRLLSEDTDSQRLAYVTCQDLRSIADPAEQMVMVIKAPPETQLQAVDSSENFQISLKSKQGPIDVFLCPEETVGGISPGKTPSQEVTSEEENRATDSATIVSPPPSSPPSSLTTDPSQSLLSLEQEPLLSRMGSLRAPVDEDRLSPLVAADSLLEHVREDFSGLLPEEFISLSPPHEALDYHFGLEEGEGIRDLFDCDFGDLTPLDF
# How it was run: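 In this cis-factorial format, endogenous factor activity drives transfected reporters in HepG2; transcripts collected at 24 h are quantified by fluorescence after RT-PCR and capillary separation.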
# [12] = ATG_E_Box_CIS: Attagene CIS-FACTORIAL HepG2 Assay for human Enhancer Box (E-box) (AID 2282936); conditions: HepG2 E-box cis-reporter transcription, actives raise or lower the signal
# How it was run: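 Measured 24 h post-dosing in HepG2 cells transfected with multiple cis-regulated reporter units, signal being reporter mRNA induction detected by fluorescent RT-PCR with capillary electrophoresis; gain or loss fitted against DMSO.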
# [13] = ATG_M_61_CIS: Attagene CIS-FACTORIAL HepG2 Assay for M61 Transcription Factor (Internal Marker) (AID 2282937); conditions: HepG2 Attagene CIS-FACTORIAL M61 internal marker reporter; actives raise or lower the signal
# How it was run: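 Transfect HepG2 with MRTUs; dose 24 h; isolate RNA; reverse-transcribe with DNase I treatment; PCR-amplify, FAM-label and cut with HpaI for 2 h at 37 C; resolve by CE. Bidirectional fitting against DMSO.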
# [14] = ATG_EGR_CIS: Attagene CIS-FACTORIAL HepG2 Assay for human Early Growth Response 1 (EGR1) (AID 2282938); conditions: HepG2 Attagene CIS-FACTORIAL EGR reporter mRNA; actives raise or lower the signal
# How it was run: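 After a 24 h treatment of transiently transfected HepG2 cells, total RNA was reverse-transcribed and reporter sequences PCR-amplified, labelled and run on capillary electrophoresis. Reporters sit under cis-regulatory promoters sensing endogenous factors.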
# [15] = ATG_M_19_CIS: Attagene CIS-FACTORIAL HepG2 Assay for M19 Transcription Factor (Internal Marker) (AID 2282939); conditions: HepG2 Attagene CIS-FACTORIAL M19 internal marker reporter; actives raise or lower the signal
# How it was run: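 HepG2 cells transiently transfected with cis-regulated multiple reporter transcription units were dosed for 24 h; reporter mRNA was quantified by RT-PCR, 6-FAM primer-extension labelling, HpaI digestion and capillary electrophoresis, with bidirectional fitting against DMSO baseline.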
# [16] = ATG_ERE_CIS: Attagene CIS-FACTORIAL HepG2 Assay for Estrogen Response Element (ERE) (AID 2282940); conditions: HepG2 ERE cis-reporter, Attagene RNA transcript; actives raise or lower the signal
# How it was run: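 HepG2 cells transiently transfected with cis-promoter-driven multiplexed reporter transcription units report endogenous TF activity. After 24 h compound exposure, reporter mRNA is quantified by RT-PCR with capillary electrophoresis fluorescence; bidirectional fitting versus DMSO baseline.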
# [17] = ATG_Ets_CIS: Attagene CIS-FACTORIAL HepG2 Assay for human Erythroblast Transformation Specific (ETS) (AID 2282941); conditions: HepG2 ETS cis-reporter transcription, actives raise or lower the signal
# How it was run: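 Endogenous transcription factor activity read as reporter mRNA via RT-PCR and capillary electrophoresis, with gain or loss fitted bidirectionally against DMSO. Human HepG2 liver cells, transiently transfected CIS reporter constructs, 24 h exposure.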
# [18] = target: Hepatocyte nuclear factor 3-beta (Homo sapiens) (UniProt Q9Y261); assay: ATG_FoxA2_CIS: Attagene CIS-FACTORIAL HepG2 Assay for human Forkhead box A2 (FOXA2) (AID 2282942); conditions: HepG2 cis-reporter transcription factor activity, 24 h; actives raise or lower the signal
# Chain of Hepatocyte nuclear factor 3-beta (Homo sapiens) (Q9Y261 whole entry, looked up): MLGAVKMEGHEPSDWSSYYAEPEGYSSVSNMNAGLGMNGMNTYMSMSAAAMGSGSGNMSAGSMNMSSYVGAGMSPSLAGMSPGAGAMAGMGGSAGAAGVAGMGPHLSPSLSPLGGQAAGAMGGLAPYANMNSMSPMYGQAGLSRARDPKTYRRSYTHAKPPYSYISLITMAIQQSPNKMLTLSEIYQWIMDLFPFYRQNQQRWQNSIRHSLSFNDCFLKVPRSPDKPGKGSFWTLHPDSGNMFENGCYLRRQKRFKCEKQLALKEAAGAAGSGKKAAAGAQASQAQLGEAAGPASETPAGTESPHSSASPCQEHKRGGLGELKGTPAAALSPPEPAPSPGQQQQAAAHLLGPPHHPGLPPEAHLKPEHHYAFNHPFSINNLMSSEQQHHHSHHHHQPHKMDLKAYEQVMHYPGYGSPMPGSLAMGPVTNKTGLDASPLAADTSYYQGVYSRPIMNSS
# How it was run: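 24 h dosing of HepG2 bearing cis-reporter constructs; mRNA readout by RT-PCR/CE fluorescence; bidirectional fit, DMSO baseline.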
# [19] = ATG_GATA_CIS: Attagene CIS-FACTORIAL HepG2 Assay for human GATA Binding Protein (AID 2282944); conditions: HepG2 GATA cis-element reporter, Attagene multiplex mRNA; actives raise or lower the signal
# How it was run: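 HepG2 cells transiently transfected with multiplexed cis-element reporter units reflecting endogenous transcription factor activity; reporter mRNA measured after 24 h dosing by RT-PCR, 6-FAM labeling, HpaI digestion and capillary electrophoresis. Bidirectional fitting versus DMSO baseline.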
# [20] = ATG_FoxO_CIS: Attagene CIS-FACTORIAL HepG2 Assay for human Forkhead box O (FoxO) (AID 2282943); conditions: HepG2 Attagene cis-reporter, FoxO element, mRNA; actives raise or lower the signal
# How it was run: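 Values reflect reporter mRNA induction or loss in HepG2 cells 24 h post-dosing, fitted bidirectionally with DMSO as negative control and baseline. Detection used RT-PCR and fluorescence capillary electrophoresis.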
smiles,measurement,setting,value
CC(C)CCCCCOC(=O)CS,outcome,[1],inactive
same,outcome,[2],inactive
same,outcome,[3],inactive
same,outcome,[4],inactive
same,outcome,[5],inactive
same,outcome,[6],inactive
same,outcome,[7],inactive
same,outcome,[8],inactive
same,outcome,[9],inactive
same,outcome,[10],inactive
same,outcome,[11],inactive
same,outcome,[12],inactive
same,outcome,[13],inactive
same,outcome,[14],inactive
same,outcome,[15],inactive
same,outcome,[16],inactive
same,outcome,[17],inactive
same,outcome,[18],inactive
same,outcome,[19],inactive
O=C(O)CCCC(=O)O,outcome,[1],inactive
same,outcome,[2],inactive
same,outcome,[3],inactive
same,outcome,[4],inactive
same,outcome,[5],inactive
same,outcome,[6],inactive
same,outcome,[7],inactive
same,outcome,[8],inactive
same,outcome,[9],inactive
same,outcome,[10],inactive
same,outcome,[11],inactive
same,outcome,[13],inactive
same,outcome,[14],inactive
same,outcome,[15],inactive
same,outcome,[16],inactive
same,outcome,[17],inactive
same,outcome,[18],inactive
same,outcome,[20],inactive
same,outcome,[19],inactive
C=CC(=O)O[C@H]1C[C@@H]2CC[C@@]1(C)C2(C)C,outcome,[1],inactive
same,AC50,[2],180 µM (active)
same,outcome,[3],inactive
same,outcome,[4],inactive
same,outcome,[5],inactive
same,outcome,[6],inactive
same,AC50,[7],75.3 µM (active)
same,AC50,[8],100 µM (active)
same,outcome,[9],inactive
same,AC50,[10],177 µM (active)
same,outcome,[11],inactive
same,AC50,[12],25.3 µM (active)
same,AC50,[14],100 µM (active)
same,AC50,[15],157 µM (active)
same,AC50,[16],24.9 µM (active)
same,outcome,[17],inactive
same,outcome,[18],inactive
same,outcome,[20],inactive
same,outcome,[19],inactive
CO[Si](CCCS)(OC)OC,outcome,[1],inactive
same,outcome,[2],inactive
same,outcome,[3],inactive
same,outcome,[4],inactive
same,outcome,[5],inactive
same,outcome,[6],inactive
same,outcome,[7],inactive
same,outcome,[8],inactive
same,outcome,[9],inactive
same,outcome,[10],inactive
same,outcome,[11],inactive
same,outcome,[12],inactive
same,outcome,[13],inactive
same,outcome,[14],inactive
same,outcome,[15],inactive
same,AC50,[16],68.7 µM (active)
same,outcome,[18],inactive
same,outcome,[20],inactive
same,outcome,[19],inactive
O=S(=O)(O)c1ccc(Nc2nc(Nc3ccc(C=Cc4ccc(Nc5nc(Nc6ccc(S(=O)(=O)O)cc6)nc(N(CCO)CCO)n5)cc4S(=O)(=O)O)c(S(=O)(=O)O)c3)nc(N(CCO)CCO)n2)cc1,outcome,[1],inactive
same,outcome,[2],inactive
same,outcome,[3],inactive
same,outcome,[4],inactive
same,outcome,[5],inactive
same,outcome,[6],inactive
same,outcome,[7],inactive
same,outcome,[8],inactive
same,outcome,[9],inactive
same,outcome,[10],inactive
same,outcome,[11],inactive
same,outcome,[12],inactive
same,outcome,[14],inactive
same,outcome,[15],inactive
same,outcome,[16],inactive
same,outcome,[17],inactive
same,outcome,[18],inactive
same,outcome,[20],inactive
same,outcome,[19],inactive
OCCCc1ccccc1,outcome,[1],inactive
same,outcome,[2],inactive
same,outcome,[3],inactive
same,outcome,[4],inactive
same,outcome,[5],inactive
same,outcome,[6],inactive
same,outcome,[7],inactive
same,outcome,[8],inactive
same,outcome,[9],inactive
same,outcome,[10],inactive
same,outcome,[11],inactive
same,outcome,[12],inactive
same,outcome,[14],inactive
same,outcome,[15],inactive
same,outcome,[16],inactive
same,outcome,[18],inactive
same,outcome,[20],inactive
same,outcome,[19],inactive
CCCCOCCOC(=O)COc1ccc(Cl)cc1Cl,AC50,[1],10.8 µM (active)
same,outcome,[2],inactive
same,outcome,[3],inactive
same,outcome,[4],inactive
same,outcome,[5],inactive
same,outcome,[6],inactive
same,outcome,[7],inactive
same,outcome,[8],inactive
same,outcome,[9],inactive
same,outcome,[10],inactive
same,outcome,[11],inactive
same,outcome,[12],inactive
same,outcome,[14],inactive
same,outcome,[15],inactive
same,outcome,[16],inactive
same,outcome,[17],inactive
same,outcome,[18],inactive
same,outcome,[20],inactive
same,outcome,[19],inactive
CCCCCCCCCC(C)=O,outcome,[1],inactive
same,outcome,[2],inactive
same,outcome,[3],inactive
same,outcome,[4],inactive
same,outcome,[5],inactive
same,outcome,[6],inactive
same,outcome,[7],inactive
same,outcome,[8],inactive
same,outcome,[9],inactive
same,outcome,[10],inactive
same,outcome,[11],inactive
same,outcome,[12],inactive
same,outcome,[13],inactive
same,outcome,[14],inactive
same,outcome,[15],inactive
same,outcome,[16],inactive
same,outcome,[17],inactive
same,outcome,[18],inactive
same,outcome,[19],inactive
